High-throughput results (PubChem BioAssay)
A selection: hits, their analogues and other compounds. The true share with any hit is near 1.6%.
KCNQ2 block – blocks the rat KCNQ2 potassium channel | CHO-K1 KCNQ2, FluxOR thallium flux, 20 min; active compounds read low | B-score at 10 µM | actives 1.1% (n = 310,000);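 active = fluorescence ratio B-score at most minus 3 library SDs, with starting brightness B-score within 2 library SDs, cut at about -5.5 in these data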
Target sequence (O88943 whole entry, looked up): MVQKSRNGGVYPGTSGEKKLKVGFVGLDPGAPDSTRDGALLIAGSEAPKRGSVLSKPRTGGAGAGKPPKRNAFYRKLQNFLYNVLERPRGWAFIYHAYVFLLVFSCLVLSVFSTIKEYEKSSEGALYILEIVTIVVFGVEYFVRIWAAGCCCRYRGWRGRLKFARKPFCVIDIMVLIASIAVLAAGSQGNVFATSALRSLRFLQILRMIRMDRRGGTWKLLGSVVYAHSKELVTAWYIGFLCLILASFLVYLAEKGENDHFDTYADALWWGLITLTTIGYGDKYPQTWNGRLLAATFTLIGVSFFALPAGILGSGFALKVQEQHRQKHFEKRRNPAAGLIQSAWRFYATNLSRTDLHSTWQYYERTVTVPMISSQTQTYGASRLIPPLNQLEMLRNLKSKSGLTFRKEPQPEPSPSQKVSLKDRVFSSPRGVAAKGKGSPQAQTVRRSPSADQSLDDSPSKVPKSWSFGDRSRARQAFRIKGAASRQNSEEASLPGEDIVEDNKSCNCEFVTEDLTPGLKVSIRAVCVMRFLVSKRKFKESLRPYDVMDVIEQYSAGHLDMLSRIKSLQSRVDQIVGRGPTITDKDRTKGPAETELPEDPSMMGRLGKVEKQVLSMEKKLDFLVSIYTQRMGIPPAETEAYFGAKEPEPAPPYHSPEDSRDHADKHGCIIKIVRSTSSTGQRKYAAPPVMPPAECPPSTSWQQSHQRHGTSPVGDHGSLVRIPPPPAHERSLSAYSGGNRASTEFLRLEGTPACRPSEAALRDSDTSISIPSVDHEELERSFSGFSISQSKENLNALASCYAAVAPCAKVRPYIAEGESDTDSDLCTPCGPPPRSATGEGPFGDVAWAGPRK
KCNQ2 enhance – potentiators of rat KCNQ2 potassium channel. CHO-K1 KCNQ2, FluxOR thallium flux fluorescence; active compounds read high. AID 2239. B-score at 10 µM. O88943. actives 0.54% (n = 310,000);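 active = fluorescence ratio B-score at least 3 SD of library B-scores, with initial fluorescence B-score within 3 of them, cut at about 5.3 in these data; same plate scores as AID 2156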;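 also: B-score of peak minus minimum over baseline fluorescence ratio after K+ and Tl+ stimulus; positive B-score means potentiation of KCNQ2 with more thallium influx and brighter signal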
Numbers without * were called inactive.

`CC(CC(=O)Nc1ccc(S(=O)(=O)Nc2ncccn2)cc1)c1ccccc1` (stereo not given) gave KCNQ2 block inactive.
Cc1ccc(F)cc1NC(=O)CCOc1ccccc1 was read as KCNQ2 block inactive.
For CCOC(=O)c1c(NC(=S)Nc2ccccc2)sc2c1CC(C)(C)SC2 the results were KCNQ2 block inactive.
Cc1cc(C)c(OCC(=O)Nc2ccccc2N2CCCCC2)c(C)c1 was read as KCNQ2 block -5.6* and KCNQ2 enhance -5.6.
For NS(=O)(=O)c1ccc(CCNCc2cccnc2)cc1 the results were KCNQ2 block inactive.
Screening CN1CCN(C(=O)C2=C[C@H](c3csc4ccccc34)C[C@H](OCc3ccc(CO)cc3)O2)CC1 returned KCNQ2 block inactive.
Screening CCN(CC)CCn1c(NS(=O)(=O)c2ccc(Cl)cc2)nc2ccccc21 returned KCNQ2 block inactive and KCNQ2 enhance 0.2.
Screening c1ccc(-c2cc3c(N4CCN(c5ccccc5)CC4)ncnc3s2)cc1 returned KCNQ2 block -7.7* and KCNQ2 enhance -7.7.
For O=C(Nc1cc(S(=O)(=O)N2CCOCC2)ccc1N1CCCC1)c1ccc2c(c1)S(=O)(=O)c1ccccc1C2=O the results were KCNQ2 block -5.9* and KCNQ2 enhance -5.9.
Screening CC(C)Cc1nc(N2CCN(C(=O)c3ccco3)CC2)c(C#N)c2c1CCC2 returned KCNQ2 block inactive.
CCc1ccc(-c2cc(C(=O)NCc3ccccn3)c3ccccc3n2)cc1 was read as KCNQ2 block inactive.
Cc1c(O)nc(SCC(=O)Nc2ccc3c4c(cccc24)CC3)n(-c2ccccc2)c1=O was read as KCNQ2 block inactive and KCNQ2 enhance 12*.
COc1ccc(S(=O)(=O)N(C(=O)c2ccncc2)c2ccc3oc4c(c3c2)CCCC4)cc1 was read as KCNQ2 block -5.7* and KCNQ2 enhance -5.7.
CCOc1ccccc1Nc1ccnc2cc(Cl)ccc12 was read as KCNQ2 block inactive and KCNQ2 enhance 0.02.
Screening COc1ccc(CNC(=O)C2(C)Cc3ccccc3C(=O)O2)cc1 (stereo not given) returned KCNQ2 block inactive and KCNQ2 enhance 0.48.
Cc1ccc(S(=O)(=O)N2CCN(CC(=O)NC3CCCc4ccccc43)CC2)c(C)c1 (stereo not given) was read as KCNQ2 block -6.1* and KCNQ2 enhance -6.1.
`Cc1nc2scc(-c3ccccc3)c2c(=O)n1N` gave KCNQ2 block inactive and KCNQ2 enhance 0.36.
For CCOC(=O)CNC(=O)COc1coc(CN2CCN(Cc3ccccc3)CC2)cc1=O the results were KCNQ2 block inactive and KCNQ2 enhance 0.34.
O=C(CC12CC3CC(CC(C3)C1)C2)NC(Cc1ccccc1)C(=O)O (stereo not given) was read as KCNQ2 block inactive and KCNQ2 enhance 0.32.
Cc1nc(N2CCOCC2)c2cc(-c3ccccc3)sc2n1 was read as KCNQ2 block inactive.
For COC(=O)CNC(c1ccccc1)c1cc(Br)ccc1NC(=O)OCc1ccccc1 (stereo not given) the results were KCNQ2 block -7.4* and KCNQ2 enhance -7.4.
`O=C(NC1CC1)c1ccc(-n2cccc2)cc1` gave KCNQ2 block inactive.
Screening COCCn1cc(C(=O)N2CCC(C)CC2)c2c3ccccc3n(C)c2c1=O returned KCNQ2 block -5.7* and KCNQ2 enhance -5.7.
COc1cccc(CN(C)C(=O)C(Cc2ccccc2)NC(=O)c2ccccc2)c1OC (stereo not given) was read as KCNQ2 block inactive.
For S=C(NCc1ccco1)N1CCN(c2ccccc2Cl)CC1 the results were KCNQ2 block -5.8* and KCNQ2 enhance -5.8.
For Cc1ccc(NC(=O)C(OC(=O)c2cc(C)oc2C)c2ccccc2)cc1 (stereo not given) the results were KCNQ2 block inactive.
For COc1ccc([C@H]2[C@H](C(=O)C(C)(C)C)N3N=Cc4ccccc4C3[C@]23N=C(c2ccccc2)OC3=O)cc1 (stereo not given in full) the results were KCNQ2 block -9.5* and KCNQ2 enhance -9.5.
Screening COc1ccc(S(=O)(=O)N(CC(N)=O)C2CCCCC2)cc1Cl returned KCNQ2 block -5.7* and KCNQ2 enhance -5.7.
Screening CC(=O)Nc1ccc(NC(=O)c2ccccc2N(C)S(=O)(=O)c2ccc(C)cc2)cc1 returned KCNQ2 block inactive and KCNQ2 enhance 0.02.
c1ccc(CN(Cc2ccco2)C(c2ccncc2)c2nnnn2C2CCCC2)cc1 (stereo not given) was read as KCNQ2 block inactive.
`CC(C)CNC(=O)COC(=O)C1c2ccccc2Oc2ccccc21` gave KCNQ2 block inactive and KCNQ2 enhance 0.37.
COc1ccc(Br)cc1-c1nc(C)c(C(C)=O)n1O was read as KCNQ2 block -7.2* and KCNQ2 enhance -7.2.
Screening O=c1c2ccccc2nc(-c2ccccc2Cl)n1O returned KCNQ2 block inactive.
For O=C(NN1C(=O)C2C3C=CC(C3)C2C1=O)c1ccncc1 (stereo not given) the results were KCNQ2 block inactive and KCNQ2 enhance 0.29.
O=C(NCC1CCCCC1)c1cccc(Br)c1 was read as KCNQ2 block inactive.
Screening O=C(Nc1ccc2c(c1)OCO2)C1CCN(C(=O)c2ccc([N+](=O)[O-])cc2)CC1 returned KCNQ2 block inactive.
Screening Cn1c(=O)c(C(=O)N2CCc3ccccc32)cc2cccnc21 returned KCNQ2 block inactive and KCNQ2 enhance 1.8.
For O=C(Cc1ccccc1)Nn1c(-c2ccccc2)nc2ccccc2c1=O the results were KCNQ2 block inactive and KCNQ2 enhance 8.4*.
Screening Cc1c(Cl)cccc1NC(=S)NC1CCN(C(C)C)CC1 returned KCNQ2 block inactive and KCNQ2 enhance 0.62.
Screening CCCn1c(=NC(=O)c2ccco2)c(C(=O)OCC)cc2c(=O)n3ccccc3nc21 returned KCNQ2 block inactive and KCNQ2 enhance 0.09.
For CSCC(=O)N1CCCC(N2CCN(c3cccc(C(F)(F)F)c3)CC2)C1 (stereo not given) the results were KCNQ2 block -6.8* and KCNQ2 enhance -6.8.
Screening CCn1cc(C(=O)NCCC(=O)NC(C)C)c(=O)c2cc3c(cc21)OCO3 returned KCNQ2 block inactive.
Screening CC(C)Cc1ccc(CN2CCCC(NC(=O)c3nn(C)c(=O)c4ccccc34)C2)cc1 (stereo not given) returned KCNQ2 block -7.8* and KCNQ2 enhance -7.8.
Screening NC(=O)C(c1ccccc1)c1ccc(C(=O)c2ccccc2)cc1 (stereo not given) returned KCNQ2 block inactive.
O=C(NCCn1cc(SCc2ccc(F)cc2)c2ccccc21)c1c(F)cccc1F was read as KCNQ2 block inactive and KCNQ2 enhance 0.27.
Cc1cc(NC(=O)NN2CCOCC2)nn1-c1c(Cl)cccc1Cl was read as KCNQ2 block inactive.
For CCN(C(=O)c1ccc(S(=O)(=O)N2CCOCC2)cc1)C1CCS(=O)(=O)C1 (stereo not given) the results were KCNQ2 block inactive.
For CC(C)N(c1ccccc1)c1ccc(NC(=O)COC(=O)CCN2C(=O)c3cccc([N+](=O)[O-])c3C2=O)cc1 the results were KCNQ2 block inactive.
Screening COc1ccc(CC(=O)Oc2ccc(C(C)C)cc2)cc1S(=O)(=O)N1CCOCC1 returned KCNQ2 block inactive.
For Cc1cc(CN2CCC(N3CCC(C(=O)NC4CC4)CC3)CC2)cc(C)c1O the results were KCNQ2 block inactive.
CCc1nc(N2CCCCC2C(=O)O)c2oc3ccccc3c2n1 (stereo not given) was read as KCNQ2 block inactive and KCNQ2 enhance 1.4.
Screening CCN(CC)CCNC(=O)c1c(C)n(-c2ccccc2)c2cc(Br)c(OC)cc12 returned KCNQ2 block -5.8* and KCNQ2 enhance -5.8.
`COc1cccc(C(=O)Nn2c(-c3cccs3)nc3ccccc3c2=O)c1OC` gave KCNQ2 block -6.4* and KCNQ2 enhance -6.4.
Screening CCCCOP(=O)(OCCCC)C(Nc1ccc(C(=O)OCC)cc1)c1ccncc1 (stereo not given) returned KCNQ2 block -5.7* and KCNQ2 enhance -5.7.
